Assay outcomes: PubChem BioAssay, National Center for Advancing Translational Sciences (NCATS)
Pf growth 48h – P. falciparum growth inhibition at 48 hours (one generation) | P. falciparum luciferase growth in erythrocytes, 48 h | Potency, µM (highest dose often 28.7 µM), actives largely listed as inhibitors | 310,000 tested, 5.9% active | AID 504832
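In quantitative HTS format, infected erythrocytes bearing luciferase-reporter parasites were treated for a single generation at 37 C. Luminescence after adding detection reagent served as the growth measure.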
HCMV inh – human cytomegalovirus inhibition; HFF cells, HCMV-luciferase reporter, 72 h; active compounds read low; activity change, negative = inhibition, % at 57.5 µM; 410,000 tested, 4.5% active; in the data active = activity change below about -60%; inconclusive = no clear call, values can overlap the other calls; inactive = above about -39%
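Inhibition of viral replication was scored as loss of reporter luminescence in HFFs infected with HCMV-luciferase (MOI 1 PFU/cell) for 72 h; compounds tested at 2 doses, normalized to buffer and Salinomycin controls.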
Pf growth 96h – inhibits malaria parasite growth, 96 h; P. falciparum luciferase reporter growth, 96 h; Potency, µM (highest dose often 28.7 µM), hits mostly inhibitors; 320,000 tested, 6.9% active
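Delayed-death screen, second-generation endpoint: infected erythrocytes, 2% hematocrit, 0.05% parasitemia final; 96 hours at 37 C, 5% CO2; luciferase detection reagent; luminescence decrease equals reduced growth.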
HCV inh – HCV inhibition | Huh7.5.1 HCVcc-Cre infection, luciferase reporter, 44 h | Potency, µM (highest dose often 41.8 µM), most hits filed as inhibitors | 340,000 tested, 3.4% active | AID 651820
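Seed cells (1,000/well) for 4 h; treat with compound and infect with HCVcc-Cre, moi about 0.5. Incubate 44 h, then detect luciferase activity.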
Numbers stand for hits; n = inactive; u = inconclusive; x = no result given. An excerpt weighted towards active compounds, which were near 13% of everything screened. Unless noted, calls follow the shape of the dose curve; as a rule, active = well fitted inhibition curve with a large enough effect; inconclusive = small, poorly fitted or top-dose-only effect, or another doubt; inactive = no such curve, though single readings can be large or run the other way.

SMILES	Pf growth 48h	HCMV inh	Pf growth 96h	HCV inh
Fc1ccccc1-c1nc(N2CCN(c3cccc(Cl)c3)CC2)c2ccccc2n1	x	n	x	x
O=C(CSc1cccc[n+]1[O-])C12CC3CC(CC(C3)C1)C2	n	n	4.15µM	u
Oc1ccccc1N1CCN(CC(O)COC2CCCc3ccccc32)CC1 (stereo not drawn)	9.3µM	n	u	n
COc1ccccc1/C=C1\SC(=S)N(CCC(=O)NCCCN2CCOCC2)C1=O	n	u	u	u
Cc1sc2c3ccsc3ccc2[n+]1C	n	n	n	n
Cc1oc(-c2ccc(Cl)cc2)nc1CSc1nnc(C)n2c1cc1sccc12	x	n	x	x
CCOc1ccc(CCNC(=O)CN2C(=O)NC3(CCCCCC3)C2=O)cc1OCC	13µM	n	u	n
Cc1c2cnn(CC(=O)NCC(C)c3ccccc3)c(=O)c2c(C)n1Cc1cccc(Cl)c1 (stereo not drawn)	x	n	x	x
CCc1ccc(NC(=O)N(Cc2cn(CC)c3ccccc23)C2CCCCC2)cc1	x	-104	x	x
O=C(OCc1nnc(-c2ccccc2)o1)c1cn(-c2ccccc2)nc1-c1ccccc1	u	n	n	11µM
O=C(c1ccc(Cn2cc(Cl)cn2)cc1)N1CCN(c2ccccc2)CC1	n	n	7.38µM	u
CC1=Nc2cc(C(=O)NC(C)C)ccc2Sc2ccc(C)cc21	x	-77	x	x
COc1ccccc1/C=C/C(=C1/C(=O)N(c2ccccc2)N=C1C)c1ccc(C)cc1	n	n	11.7µM	n
Cc1oc(-c2cccc(Cl)c2)nc1CN1CCC(C(=O)NC(C)C)CC1	x	n	x	x
CC(=O)c1cccc(NC(=O)C2Cc3c(-c4ccccc4Oc4ccccc4)ccnc3O2)c1 (stereo not drawn)	x	-66	x	x
COc1ccc(-n2c(Cc3cccn3C)nnc2SCC(=O)N2CCC(C)CC2)cc1	u	n	0.37µM	n
COc1ccc(-c2nc3ccccc3s2)cc1NC(=O)c1cc2ccccc2o1	x	n	x	x
COc1ccc(-c2c([C@H]3[C@H]4C=CC[C@@H](C)[C@@H]4C(=O)N3Cc3ccccc3)ccc3ccccc23)cc1	7.4µM	u	9.3µM	7.1µM
CCOc1ccccc1CNC(=O)c1ccc(Cn2c(=O)c3cccn3c3cccnc32)cc1	x	n	x	x
CC(C)c1ccc2c(c1)C1(NN=C(c3ccccc3)S1)C(=O)N2 (stereo not drawn)	3.3µM	n	u	u
Cc1ccc(NC(=O)Cn2cc(C(=O)C3CCCCC3)c3ccccc32)c(C)c1	x	n	x	x
N#C/C(=C(/O)CSc1nnc(Cc2cccs2)n1C1CCCCC1)c1nc2ccccc2[nH]1	6.6µM	n	n	n
CCOc1ccc(S(=O)(=O)N2CCN(c3cc(Cl)ccc3Cl)CC2)c2ccccc12	x	n	x	x
COCc1c(C#N)c(NCCc2ccccc2)nc(C)c1[N+](=O)[O-]	u	n	n	n
O=c1cccc(-c2cccc3ccccc23)o1	x	n	x	x
SMILES	Pf growth 48h	HCMV inh	Pf growth 96h	HCV inh
O=C(CCn1c(=O)c2cccn2c2cccnc21)N1CCN(c2cccc(Cl)c2)CC1	9.3µM	n	u	11µM
Cc1cc(C(=O)OCc2nnc(-c3ccccc3)o2)c(C)n1-c1ccccc1	n	n	n	14µM
CSc1nsc(/C=C/Nc2ccc(Cl)cc2)c1C#N	1.2µM	n	1.2µM	u
O=C(NC1CC(=O)N(c2ccc(F)cc2)C1)c1ccc2c(c1)OCO2 (stereo not drawn)	x	n	x	x
CN(Cc1ccc(C(C)(C)C)cc1)C(=O)Cc1ccc(S(=O)(=O)N2CCOCC2)s1	9.3µM	n	13µM	u
CCOc1ccccc1NC(=O)c1ccc(S(=O)(=O)N2CCOCC2)cc1	n	n	x	u
COc1ccc(CCNc2cc(C)nc3c(-c4ccccc4OC)cnn23)cc1OC	13µM	x	u	13µM
O=C(COC(=O)CC1Sc2ccccc2NC1=O)NCc1ccccc1 (stereo not drawn)	13µM	n	u	n
COCCN1CCN(C(=O)C2CCC(=O)N(CCc3ccccc3)C2)CC1 (stereo not drawn)	n	n	9.28µM	x
O=c1oc2ccccc2cc1-c1csc(Cc2nc(-c3ccc(Br)cc3)cs2)n1	n	-99	n	u
